Reference: ChEMBL document CHEMBL2218924, “A broad activity screen in support of a chemogenomic map for kinase signalling research and drug discovery” (Biochem J, 2013)

Each compound was assayed against AMP-activated protein kinase (AMPK) alpha-1/beta-1/gamma-1 (Homo sapiens) (UniProt P54619+Q9Y478+Q13131). Conditions: at 10 µM.
Chain of AMP-activated protein kinase (AMPK) alpha-1/beta-1/gamma-1 (Homo sapiens) (P54619 whole entry): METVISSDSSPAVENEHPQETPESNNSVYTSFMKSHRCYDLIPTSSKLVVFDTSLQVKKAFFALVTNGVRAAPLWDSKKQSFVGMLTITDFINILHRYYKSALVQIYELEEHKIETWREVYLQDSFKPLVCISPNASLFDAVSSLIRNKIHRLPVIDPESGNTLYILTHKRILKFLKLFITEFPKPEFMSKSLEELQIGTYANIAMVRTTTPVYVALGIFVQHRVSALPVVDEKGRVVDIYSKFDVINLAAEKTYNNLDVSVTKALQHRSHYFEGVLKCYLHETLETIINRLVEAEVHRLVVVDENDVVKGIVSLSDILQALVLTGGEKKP
Chain of AMP-activated protein kinase (AMPK) alpha-1/beta-1/gamma-1 (Homo sapiens) (Q13131 whole entry partner): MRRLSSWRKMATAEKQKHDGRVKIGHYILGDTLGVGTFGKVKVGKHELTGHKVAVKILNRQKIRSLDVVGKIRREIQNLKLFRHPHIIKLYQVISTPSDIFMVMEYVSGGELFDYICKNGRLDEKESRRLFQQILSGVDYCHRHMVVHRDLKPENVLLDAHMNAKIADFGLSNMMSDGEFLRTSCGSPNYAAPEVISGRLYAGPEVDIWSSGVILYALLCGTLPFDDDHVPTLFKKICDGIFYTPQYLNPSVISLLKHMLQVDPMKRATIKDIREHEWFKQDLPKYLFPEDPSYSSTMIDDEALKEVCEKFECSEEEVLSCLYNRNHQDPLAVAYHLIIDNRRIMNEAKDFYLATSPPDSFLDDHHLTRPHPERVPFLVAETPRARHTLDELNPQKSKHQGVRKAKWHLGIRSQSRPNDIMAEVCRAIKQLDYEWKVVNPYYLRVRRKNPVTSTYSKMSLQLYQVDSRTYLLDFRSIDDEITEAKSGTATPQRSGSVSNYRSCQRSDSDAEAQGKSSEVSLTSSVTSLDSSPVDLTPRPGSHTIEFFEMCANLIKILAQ
Chain of AMP-activated protein kinase (AMPK) alpha-1/beta-1/gamma-1 (Homo sapiens) (Q9Y478 2-270 partner limits assumed): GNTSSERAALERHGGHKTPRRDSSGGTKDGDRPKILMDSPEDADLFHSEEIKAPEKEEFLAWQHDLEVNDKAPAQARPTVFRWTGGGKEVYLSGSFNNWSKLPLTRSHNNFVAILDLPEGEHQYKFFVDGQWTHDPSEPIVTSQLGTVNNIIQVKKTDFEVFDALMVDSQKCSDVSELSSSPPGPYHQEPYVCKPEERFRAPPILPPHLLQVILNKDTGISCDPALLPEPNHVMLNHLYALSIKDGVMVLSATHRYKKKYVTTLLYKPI

Row | SMILES | residual activity
1 | O=C1Nc2ccc(Br)cc2/C1=C\c1cc2c([nH]1)CCCC2 | 60%
2 | C[C@@H](N)[C@H]1CC[C@H](C(=O)Nc2ccncc2)CC1 | 93%
3 | c1ccc(-c2n[nH]c3c2oc2ccccc23)cc1 | 49%
4 | COc1cc2ncc(-c3ccccc3)nc2cc1OC | 82%
5 | Cc1nc(-c2ccccc2)c(-c2ccncc2)o1 | 108%
6 | Cc1cc(Nc2nc(-c3ccccc3)nc3ccccc23)n[nH]1 | 3%
7 | CCN(CC)C(=O)c1ccc(Nc2nc(OCC3CCCCC3)c3nc[nH]c3n2)cc1 | 6%
8 | COc1cc2ncnc(Nc3ccc(O)c(Br)c3)c2cc1OC | 37%
9 | COc1cccc(-c2cc(=O)c3ccccc3o2)c1N | 96%
10 | Oc1n[nH]c2nnc(-c3c(-c4ccccc4)nn4ccccc34)cc12 | 82%
11 | Cc1cc2ncc(-c3ccccc3)nc2cc1C | 74%
12 | CN(C)CCCn1cc(C2=C(c3c[nH]c4ccccc34)C(=O)NC2=O)c2ccccc21 | 10%
13 | CO[C@@H]1[C@H](N(C)C(=O)c2ccccc2)C[C@H]2O[C@]1(C)n1c3ccccc3c3c4c(c5c6ccccc6n2c5c31)C(=O)NC4 | 6%
14 | COc1ccc(S(=O)(=O)N(CCO)c2ccccc2CN(C)C/C=C/c2ccc(Cl)cc2)cc1 | 76%
15 | O=C1NC(=O)c2c1c1c3ccccc3[nH]c1c1[nH]c3cc(Br)ccc3c21 | 87%
16 | COc1cc2ncnc(Nc3ccc(NC(=O)c4ccccc4)cc3)c2cc1OC | 90%
17 | NC(=O)c1ccc2[nH]c(-c3ccc(Oc4ccc(Cl)cc4)cc3)nc2c1 | 32%

Row | SMILES | residual activity
18 | O=Nc1c(-c2c(O)[nH]c3ccccc23)[nH]c2ccccc12 | 0%
19 | CC(=O)c1ccc(N2CCOCC2)cc1O | 90%
20 | COc1ccc(OC)c2c(=S)c3ccccc3[nH]c12 | 81%
21 | O=C1Nc2ccccc2/C1=C1/Nc2ccccc2/C1=N\OCCC(O)CO (configuration not stated) | 4%
22 | c1ccc2c(-c3ccncc3)c[nH]c2c1 | 82%
23 | Nc1ccc2ncnc(NCCc3ccc(Oc4ccccc4)cc3)c2c1 | 28%
24 | N#CC(C#N)=C(N)/C(C#N)=C/c1ccc(O)cc1 | 79%
25 | O=C1Nc2cc(Br)ccc2/C1=C1/Nc2ccccc2/C1=N\O | 10%
26 | Cc1cncc2cccc(S(=O)(=O)N3CCCN(C(=O)CN)C[C@H]3C)c12 | 66%
27 | O=[N+]([O-])c1ccc(-c2nc(-c3ccc(F)cc3)c(-c3ccncc3)[nH]2)cc1 | 94%
28 | CCOc1cc2ncnc(Nc3cccc(Br)c3)c2cc1OCC | 57%
29 | COc1ccc(C(=O)Nc2sc3c(c2C(N)=O)CCCC3)cc1OC | 78%
30 | N#Cc1cnc2cnc(NCc3cccnc3)cc2c1Nc1ccc(F)c(Cl)c1 | -1%
31 | O=C1c2ccccc2-[n+]2ccc3c([nH]c4ccccc43)c21 | 94%
32 | Oc1ccc(Nc2nc(-c3ccc(Cl)cc3)cs2)cc1 | 90%
33 | CC(=O)O/N=C1\C(=C2\C(=O)Nc3cc(Br)ccc32)Nc2ccccc21 | 9%
34 | CC(C)n1cnc2c(NCc3ccccc3)nc(NCCCO)nc21 | 87%

Each compound was assayed against AMP-activated protein kinase, AMPK (Homo sapiens) (UniProt P54646+O43741+P54619+Q9UGJ0+Q9Y478+Q13131+Q9UGI9). Conditions: at 1 µM.

Row | SMILES | residual activity
35 | C[C@@H](N)[C@H]1CC[C@H](C(=O)Nc2ccncc2)CC1 | 104%
36 | c1ccc(-c2n[nH]c3c2oc2ccccc23)cc1 | 91%
37 | Cc1nc(-c2ccccc2)c(-c2ccncc2)o1 | 114%
38 | Cc1cc(Nc2nc(-c3ccccc3)nc3ccccc23)n[nH]1 | 5%
39 | CCN(CC)C(=O)c1ccc(Nc2nc(OCC3CCCCC3)c3nc[nH]c3n2)cc1 | 22%
40 | COc1cc2ncnc(Nc3ccc(O)c(Br)c3)c2cc1OC | 93%
41 | COc1cccc(-c2cc(=O)c3ccccc3o2)c1N | 98%
42 | Oc1n[nH]c2nnc(-c3c(-c4ccccc4)nn4ccccc34)cc12 | 97%
43 | CN(C)CCCn1cc(C2=C(c3c[nH]c4ccccc34)C(=O)NC2=O)c2ccccc21 | 26%
44 | CO[C@@H]1[C@H](N(C)C(=O)c2ccccc2)C[C@H]2O[C@]1(C)n1c3ccccc3c3c4c(c5c6ccccc6n2c5c31)C(=O)NC4 | 1%
45 | COc1ccc(S(=O)(=O)N(CCO)c2ccccc2CN(C)C/C=C/c2ccc(Cl)cc2)cc1 | 99%
46 | O=C1NC(=O)c2c1c1c3ccccc3[nH]c1c1[nH]c3cc(Br)ccc3c21 | 82%
47 | NC(=O)c1ccc2[nH]c(-c3ccc(Oc4ccc(Cl)cc4)cc3)nc2c1 | 71%
48 | O=Nc1c(-c2c(O)[nH]c3ccccc23)[nH]c2ccccc12 | 1%
49 | O=C1Nc2ccccc2/C1=C1/Nc2ccccc2/C1=N\OCCC(O)CO (configuration not stated) | 3%
50 | Nc1ccc2ncnc(NCCc3ccc(Oc4ccccc4)cc3)c2c1 | 65%
51 | CO[C@H]1C[C@@H]2CC[C@@H](C)[C@@](O)(O2)C(=O)C(=O)N2CCCC[C@H]2C(=O)O[C@H]([C@H](C)C[C@@H]2CC[C@@H](O)[C@H](OC)C2)CC(=O)[C@H](C)/C=C(\C)[C@@H](O)[C@@H](OC)C(=O)[C@H](C)C[C@H](C)/C=C/C=C/C=C/1C | 93%
52 | N#CC(C#N)=C(N)/C(C#N)=C/c1ccc(O)cc1 | 100%
53 | O=C1Nc2cc(Br)ccc2/C1=C1/Nc2ccccc2/C1=N\O | 1%
54 | Cc1cncc2cccc(S(=O)(=O)N3CCCN(C(=O)CN)C[C@H]3C)c12 | 97%
55 | O=[N+]([O-])c1ccc(-c2nc(-c3ccc(F)cc3)c(-c3ccncc3)[nH]2)cc1 | 91%
56 | CCOc1cc2ncnc(Nc3cccc(Br)c3)c2cc1OCC | 79%
57 | COc1ccc(C(=O)Nc2sc3c(c2C(N)=O)CCCC3)cc1OC | 93%
58 | N#Cc1cnc2cnc(NCc3cccnc3)cc2c1Nc1ccc(F)c(Cl)c1 | -5%
59 | O=C1c2ccccc2-[n+]2ccc3c([nH]c4ccccc43)c21 | 101%
60 | Oc1ccc(Nc2nc(-c3ccc(Cl)cc3)cs2)cc1 | 119%
61 | CC(=O)O/N=C1\C(=C2\C(=O)Nc3cc(Br)ccc32)Nc2ccccc21 | 46%
62 | CC(C)n1cnc2c(NCc3ccccc3)nc(NCCCO)nc21 | 99%
